ssDAF-12 act = activators of S. stercoralis DAF-12 nuclear receptor; HEK293 ssDAF-12/GRIP1 lit1-tk-luc reporter, luminescence; % of 3 µM dafachronic acid response; 370,000 tested, 1% active; activation, % at 6.8 µM;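 active means activation above the mean over all tested compounds plus 3 SD, cut at about 0.9% in these data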;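 further: 0% = DMSO-only wells and 100% = 3 µM delta7-dafachronic acid wells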
hgDAF-12 ag = activates the H. glycines DAF-12 receptor ligand-binding domain. HEK293 GAL4-hgDAF12 UAS-luciferase reporter, agonist luminescence; normalized to butyrate control. activation, % at 6.8 µM. 370,000 tested, 1.8% active;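 active means activation above a cutoff set at the mean of all screened compounds plus 3 SD, cut at about 10% in these data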;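 further: 0% = DMSO wells and 100% = sodium butyrate wells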
DAX1 inh-1 = inhibitors of human orphan nuclear receptor DAX1 (NR0B1). HEK293 Gal4-DAX1 luciferase reporter, luminescence. inhibition, % at 6.75 µM. 340,000 tested, 0.99% active. AID 504766;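 active means inhibition above the mean over all tested compounds plus 3 SD, cut at about 4.2% in these data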;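 further: 0% = DAX1-transfected cells with DMSO and 100% = empty-vector control cells with DMSO; inhibition shows as a rise in luminescence from relieved DAX1 repression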
Target sequence (P51843 207-470 limits assumed): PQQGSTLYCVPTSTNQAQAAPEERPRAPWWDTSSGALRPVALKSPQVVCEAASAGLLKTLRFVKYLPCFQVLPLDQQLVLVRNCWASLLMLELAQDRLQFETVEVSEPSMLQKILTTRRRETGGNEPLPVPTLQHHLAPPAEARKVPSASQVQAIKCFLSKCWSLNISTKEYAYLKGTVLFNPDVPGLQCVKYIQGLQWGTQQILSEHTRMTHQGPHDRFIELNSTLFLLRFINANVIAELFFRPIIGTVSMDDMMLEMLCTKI
DAX1 inh-2 = blocks DAX1 repression of SF-1 activated StAR promoter | 370,000 tested, 1.1% active | HEK293T StAR-luciferase reporter, SF-1/DAX-1 repression relief | inhibition, % at 6.8 µM | AID 652010;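 active means inhibition above the mean over all tested compounds plus 3 SD, cut at about 3.6% in these data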;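 further: 0% = DAX-1 cells with DMSO and 100% = cells lacking DAX-1 with DMSO; higher inhibition means more luminescence from relief of DAX-1 repression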
hcDAF12 agonist = activates DAF-12 receptor from parasite H. contortus. HEK293 hcDAF-12 lit1-tk-luc reporter, luminescence; 0% DMSO, 100% Δ7-dafachronic acid. activation, % at 6.8 µM. 370,000 tested, 1.4% active. AID 652067;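 active means activation above the mean of all tested compounds plus 3 SD, cut at about 5.5% in these data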;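 further: 100% = response to 3 µM Δ7-dafachronic acid high control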
hgDAF12 ag = confirmation of H. glycines DAF-12 agonists | shares compounds with hgDAF-12 ag | activation, % at 6.8 µM | 3,300 tested, 80% active | HEK293 GAL4-hgDAF12 luciferase reporter, agonist mode; percent of butyrate response;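 active means mean activation over triplicate wells above the hit cutoff derived from the earlier primary screen, cut at about 11% in these data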;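 further: 0% = DMSO low control and 100% = 2 mM sodium butyrate high control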
LXR ag 2 = LXR-beta agonism as DAF-12 counter-screen; shares compounds with hgDAF-12 ag; HEK293 Gal4-LXR luciferase reporter, 24 h; activation, % at 6.8 µM; 3,300 tested, under 10 active;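 active means mean activation of the triplicate above a set limit carried over from the primary screen, none filed active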
* marks the source's active call; other numbers are inactive results; . = no result shown. An excerpt weighted towards active compounds, which were near 4.1% of everything screened.

SMILES	ssDAF-12 act	hgDAF-12 ag	DAX1 inh-1	DAX1 inh-2	hcDAF12 agonist	hgDAF12 ag	LXR ag 2
CC1(C)CC(=O)c2cc(N=C/C(C(=O)c3ccccc3)=C(\O)c3ccccc3)c(=O)oc2C1	0	14*	5.1*	1	1	7	0
O=C(CN1CCN(C(=O)c2cc(C3CC3)nn2-c2ccccc2)CC1)Nc1ccc(F)cc1	-1	15*	0	-1	-1	-3	0
O=C(N/N=C/c1cccc(F)c1)c1ccc(Cl)cc1	0	18*	3	3.7*	2	12*	0
COc1ccc(/C=C/C(=O)NC2=NCCS2)c(OC)c1	-1	14*	.	.	5	15*	1
O=C(Nc1ccc(Br)cn1)c1ccc(Br)s1	1	20*	1	1	6.2*	20*	1
Cc1ccc(-c2nc3ccccc3s2)cc1NC(=S)NC(=O)c1cccc2ccccc12	0	17*	4.4*	3	6.0*	12*	1
O=C1C2C3C=CC(C4CC34)C2C(=O)N1/N=C/c1ccc([N+](=O)[O-])s1 (centres undefined)	-1	6	1	0	-1	.	.
Nc1ccc2cc3ccc(N)cc3nc2c1	1.7*	28*	.	-2	32*	6	0
Cc1cc(NS(=O)(=O)c2ccc(NC(=O)/C=C/c3ccccc3)cc2)nc(C)n1	-1	-2	1	1	0	.	.
N/C(=N\OC(=O)COc1ccc(Cl)cc1Cl)c1ccncc1	0	16*	6.2*	4.0*	5	21*	1
CCCn1c(/N=C/c2ccc3c(c2)OCO3)nc2ccccc21	-2	0	0	0	-1	.	.
COc1ccc(N/C=C/C(=O)c2ccc(OC)c(OC)c2)cc1	-1	-1	1	0	-1	.	.
CCOc1ccc(NC(=O)c2ccco2)cc1	0	15*	0	4	2	13*	1
Cc1cc(C)n2nc(SCC(=O)Nc3ccc(F)cc3)nc2n1	-1	0	1	0	-1	.	.
CC(=O)c1cccc(-c2ccnc3c2CC(C(=O)Nc2ccccc2)O3)c1 (centres undefined)	-2	1	.	1	-2	.	.
CCOc1cc(N2CCOCC2)c(OCC)cc1NC(=O)COC(=O)c1ccc([N+](=O)[O-])o1	-1	2	0	-1	-1	.	.
COc1ccc(CN2C(=O)N(c3ccc(OC)cc3)C(=O)C2CC(=O)Nc2ccccc2)cc1 (centres undefined)	-1	-1	0	-1	1	.	.
CN(CCCN1CCOCC1)C(=O)c1cc(COc2ccc(F)cc2F)on1	-1	-1	1	0	0	.	.
Cc1ccc(Cc2c(-c3ccc(Br)cc3)nc3ccc(Br)cn23)cc1	0	17*	3	-2	2	9	0
COc1ccc(C(=O)N/N=C(\C)Cn2cnc([N+](=O)[O-])n2)cc1	-1	15*	1	0	2	0	0
CCc1ccc(NC2=NCC(c3ccccc3)S2)cc1 (centres undefined)	-1	13*	0	2	4	11*	0
COc1ccccc1C(=O)OCCc1ccccc1	0.9*	17*	4	3	6.2*	11*	0
CCOC(=O)c1ccc2nc(NC(C)=O)sc2c1	-1	14*	2	2	2	13*	1
CC(=O)c1cccc(NC(=O)c2sc3nc4n(c(=O)c3c2C)CCCCC4)c1	-1	-2	-2	0	-1	.	.
O=C(Nc1ccccc1F)c1ccc2sc([C@@H]3O[C@H](CO)[C@H](O)[C@H](O)[C@H]3O)nc2c1	0	14*	.	1	2	8	0
SMILES	ssDAF-12 act	hgDAF-12 ag	DAX1 inh-1	DAX1 inh-2	hcDAF12 agonist	hgDAF12 ag	LXR ag 2
CCOC(=O)c1ccc2nc3c(cc2c1)CCS3	0	16*	1	0	2	11*	0
COc1ccc2nc(-n3c(O)c(C4=c5ccccc5=NC4=O)[nH]c3=S)sc2c1	0	2	-2	1	1	.	.
O=C(N/N=C/c1cccc(NC(=O)c2ccc(Cl)cc2)c1)c1ccc(O)cc1	-1	8	-3	1	0	.	.
CCC(=O)Nc1ccc(C(=O)NCc2ccccn2)cc1	-1	1	0	0	2	.	.
O=C(N/N=C/c1cn(-c2ccccc2)nc1-c1cc2ccccc2o1)c1c[nH]c2ccccc12	1	19*	1	2	4	13*	1
CC1CCCCC1NC(=O)CC1Oc2ccccc2NC1=O (centres undefined)	0	5	2	0	0	.	.
O/N=C/c1ccc(OCc2ccccc2)c(Cl)c1	1.4*	15*	5.0*	2	4	13*	1
O=C(COC(=O)c1nc(Cl)ccc1Cl)NC1CCS(=O)(=O)C1 (centres undefined)	-1	2	1	1	-1	.	.
COc1ccc(-c2nc3ccc(C)cn3c2Cc2ccccc2C(F)(F)F)cc1OC	-1	1	.	1	-2	.	.
CC(=O)c1cccc(NC(=O)Nc2ccc3c(c2)OCO3)c1	0	14*	2	2	1	14*	0
Cc1ccccc1NC(=O)c1cc2ccccn2n1	1	19*	2	3	6.0*	13*	1
Cc1sc(NC(=O)c2ccccc2)c(C#N)c1-c1ccccc1	0	16*	2	2	2	12*	1
O=C(CSc1ccccc1)Nc1ccc(-c2nc3ccccc3[nH]2)cc1	-1	16*	0	2	0	13*	0
CN(CCc1ccccn1)C(=O)c1ccc2c(c1)ncn2C1CCCCC1	-1	3	.	0	1	.	.
COc1ccc([N+](=O)[O-])cc1NC(=O)CSCc1ccccc1C	-1	2	-1	0	-1	.	.
Cc1cc(C)n(-c2ncnc3sc4c(c23)CC(C)CC4)n1 (centres undefined)	-1	2	-1	-1	-1	.	.
O=C(NCc1cccs1)c1cc(-c2ccc(O)cc2)on1	-1	15*	5.7*	3	4	18*	1
C=CCc1c(C)nc2cc(-c3ccc(C)cc3)[nH]n2c1=O	1.0*	14*	4	2	6.3*	11*	1
CCc1nnc(NC(=O)Cc2cc(OC)c(OC)c(OC)c2)s1	-2	-1	0	1	0	.	.
CCCn1c(=O)c(C(=O)Nc2ccccc2)c(O)c2ccccc21	0	4	0	1	5	.	.
COc1cccc(OCc2cc(C(=O)N(C)CCOc3ccc(C)cc3)no2)c1	-1	9	1	2	0	.	.

Screens: PubChem BioAssay, The Scripps Research Institute Molecular Screening Center
